Screening data as filed in PubChem.
This is a sample that favours compounds with a hit; in the whole collection about 4.8% have one here.
DAX1 inh-1 = blocks DAX1 repression of SF-1 activated StAR promoter. 370,000 compounds, 1.1% hits. inhibition, % at 6.8 µM. HEK293T StAR-luciferase reporter, SF-1/DAX-1 repression relief;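 active = inhibition above the mean over all tested compounds plus 3 SD, cut at about 3.6% in these data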;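 note: 0% = DAX-1 cells with DMSO and 100% = cells lacking DAX-1 with DMSO; higher inhibition means more luminescence from relief of DAX-1 repression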
SMARCA2 activ = SMARCA2 function activation, primary screen; 370,000 compounds, 1% hits; activation, % at 9.1 µM; AID 652017; MG213 cells, MMTV-luciferase reporter, dexamethasone, overnight; in the data active = activation above about 7.8%;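 note: 0% = vehicle wells and 100% = reference activator wells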
hcDAF12 agonist = H. contortus DAF-12 activation, primary screen. HEK293 hcDAF-12 lit1-tk-luc reporter, luminescence; 0% DMSO, 100% Δ7-dafachronic acid. activation, % at 6.8 µM. 370,000 compounds, 1.4% hits;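 active = activation above the mean of all tested compounds plus 3 SD, cut at about 5.5% in these data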;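 note: 100% = response to 3 µM Δ7-dafachronic acid high control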
ssDAF-12 act = S. stercoralis DAF-12 activation, primary screen; 370,000 compounds, 1% hits; activation, % at 6.8 µM; HEK293 ssDAF-12/GRIP1 lit1-tk-luc reporter, luminescence; % of 3 µM dafachronic acid response; AID 652126;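 active = activation above the mean over all tested compounds plus 3 SD, cut at about 0.9% in these data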;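 note: 0% = DMSO-only wells and 100% = 3 µM delta7-dafachronic acid wells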
DAX1 inh-2 = inhibits human nuclear receptor DAX1; AID 504766; 340,000 compounds, 0.99% hits; P51843; inhibition, % at 6.75 µM; HEK293 Gal4-DAX1 luciferase reporter, luminescence;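 active = inhibition above the mean over all tested compounds plus 3 SD, cut at about 4.2% in these data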;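 note: 0% = DAX1-transfected cells with DMSO and 100% = empty-vector control cells with DMSO; inhibition shows as a rise in luminescence from relieved DAX1 repression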
Target sequence (P51843 207-470 limits assumed): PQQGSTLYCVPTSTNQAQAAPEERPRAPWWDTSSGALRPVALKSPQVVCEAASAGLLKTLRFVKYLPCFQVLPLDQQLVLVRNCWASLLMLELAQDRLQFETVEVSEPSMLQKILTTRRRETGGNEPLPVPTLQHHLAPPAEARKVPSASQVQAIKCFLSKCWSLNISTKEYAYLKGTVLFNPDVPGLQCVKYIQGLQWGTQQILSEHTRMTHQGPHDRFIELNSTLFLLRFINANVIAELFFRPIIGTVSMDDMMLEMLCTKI
hgDAF-12 ag = agonists of H. glycines DAF-12 nuclear receptor; 370,000 compounds, 1.8% hits; HEK293 GAL4-hgDAF12 UAS-luciferase reporter, agonist luminescence; normalized to butyrate control; activation, % at 6.8 µM;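 active = activation above a cutoff set at the mean of all screened compounds plus 3 SD, cut at about 10% in these data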;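 note: 0% = DMSO wells and 100% = sodium butyrate wells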
* marks the source's active call; other numbers are inactive results; nt = no result shown.

SMILES	DAX1 inh-1	SMARCA2 activ	hcDAF12 agonist	ssDAF-12 act	DAX1 inh-2	hgDAF-12 ag
N#Cc1ccc(C(=O)N/N=C/c2cn(CC(=O)O)c3ccccc23)c(F)c1	0.5	-1.3	5.7*	-0.2	-0.1	-0.1
CCOc1ccc(CCNC(=O)CSc2cc(=O)n(C)c3cc(Cl)ccc23)cc1OCC	-0.6	-0.8	-0.8	-0.9	0.9	-3.2
CCOC(=O)N1CCN(c2cc(N3CCOCC3)c(F)cc2[N+](=O)[O-])CC1	2.7	2.7	-2.0	-1.3	0.1	-0.1
CC(C)n1nnnc1C1c2ccccc2C(=O)N1Cc1cccc(F)c1 (stereo not given)	3.8*	-4.6	1.7	-1.0	nt	-1.0
O=C(c1cccs1)N1CCn2c1nc1ccccc12	4.3*	5.0	5.2	-0.6	1.7	6.8
Cc1ccc2oc(=O)c3cnn(CC(=O)N4CCc5ccccc5C4)c3c2c1	0.1	3.7	0.6	-1.1	6.3*	2.7
O=C(COC(=O)C1CC1)Nc1ncc(C(F)(F)F)cc1Cl	0.0	-1.0	-2.1	-1.0	-1.8	1.3
O=S(=O)(c1cccc(-c2nnc(SCc3nc4ccccc4s3)o2)c1)N1CCOCC1	0.9	3.1	4.4	-0.2	0.7	4.5
Cc1ccc(C2(c3noc(CN(C)Cc4cccnc4)n3)CCCC2)cc1	0.5	-3.8	-1.1	-1.4	4.5*	0.4
CCCCN1C(=O)/C(=C2\SC(N3CCCCC3)=NC2=O)c2ccccc21	1.7	5.8	3.1	-1.7	4.3*	6.9
Cc1ccc(C(=O)OCC(=O)c2c(N)n(C)c(=O)n(C)c2=O)cc1S(=O)(=O)N1CCCCC1	-0.6	-3.0	-2.7	-1.0	0.1	-1.0
CCc1nc2oc3ccccc3c(=O)c2c(=O)n1CCOC	1.2	3.4	2.6	-0.1	0.7	-0.3
c1coc(CSc2ncnc3c2oc2ccccc23)c1	0.3	3.8	2.7	0.2	5.7*	5.0
NC(=O)CSc1nnc(Cn2cnc3ccccc32)o1	0.0	1.7	-0.8	-0.9	4.2*	-1.9
Cc1cc(OCC(=O)N(C)Cc2ccccc2)ccc1Cl	0.8	3.6	4.4	1.6*	1.7	8.6
CN(C(=O)CCCN1C(=O)c2cccc3cccc(c23)C1=O)c1ccccc1	0.8	2.0	-1.3	-1.5	0.5	-1.8
COc1ccccc1NC(=O)Nc1cccc(C(=O)O)c1	0.2	4.3	-0.3	-1.1	-0.6	2.2
CCN1C(=O)[C@@H]2[C@@H](c3ccc(-c4ccc(Cl)c(Cl)c4)cc3)N3CCC[C@@]3(C(=O)OC)[C@@H]2C1=O	-0.9	-1.6	-2.7	-2.1	-2.1	-3.2
CC(C)c1ccc(S(=O)(=O)N2CCN(C(=O)C3CCCCC3)CC2)cc1	-1.8	0.1	5.8*	-1.8	-0.2	-3.8
CCC(/C=C1\Sc2ccc(OC)cc2N1CCO)=C\c1sc2ccc(OC)cc2[n+]1CCO	-1.5	-4.5	-3.5	-1.8	0.1	0.8
COc1cc(CN=Cc2c(O)n(Cc3ccccc3)c(=S)[nH]c2=O)cc(OC)c1	0.0	2.9	-0.5	-1.2	-0.5	-0.8
C[C@@H]1CN([C@@H](C)CO)C(=O)c2cc(NC(=O)Nc3ccc4c(c3)OCO4)ccc2O[C@H]1CN(C)S(=O)(=O)c1cn(C)cn1	0.5	-0.1	2.6	-1.1	0.9	-0.7
CCN(Cc1cc(=O)[nH]c2ccccc12)C(=O)C(C)C	-0.2	-0.9	5.1	0.9*	1.4	0.0
CC(=O)N1CCC(=NNc2ccc(S(N)(=O)=O)cc2[N+](=O)[O-])CC1	-0.1	-0.3	-2.6	-1.6	-1.8	-3.0
O=C1c2ccccc2C(=O)N1CCSc1nc2ccccc2c(=O)n1CCCN1CCOCC1	-0.5	1.4	-1.8	-1.4	0.5	-1.3
SMILES	DAX1 inh-1	SMARCA2 activ	hcDAF12 agonist	ssDAF-12 act	DAX1 inh-2	hgDAF-12 ag
CCc1cccc(CC)c1NC(=O)C(CC)Sc1nc2ccsc2c(=O)n1CCC(=O)O (stereo not given)	-0.5	-5.0	-2.2	-1.4	1.2	-1.2
Cc1cc(N=Nc2ccccc2)cc(C)c1NC(=O)C(F)(F)F	3.1	-0.2	2.1	0.1	5.1*	8.7
COc1cccc(C(=O)Nc2cccc3cccnc23)c1OC	nt	nt	nt	nt	4.3*	nt
Clc1cccc(OCCCn2ccnc2)c1	0.2	-2.1	0.6	-0.9	-0.1	3.4
COc1ccccc1C(=O)NNC1=C(C(=O)C(F)(F)F)CCC1	1.8	3.0	4.3	0.9*	1.9	8.5
CC(C)Oc1ccccc1/C=N/Nc1ccccc1[N+](=O)[O-]	-0.9	4.2	4.0	-0.7	-0.7	3.3
COc1ccccc1-c1noc(-c2cc(OC)c(OC)c(OC)c2)n1	-0.4	-2.0	-2.0	-1.4	0.9	-0.9
CCCOC(=O)c1c(NC(=O)CCC(=O)O)sc2c1CCCCC2	-0.1	-5.1	-0.6	-1.0	1.5	0.2
CN1CCc2c(sc(NC(=O)c3ccco3)c2C(N)=O)C1	0.5	8.0*	2.9	-0.8	0.2	2.4
Cc1ccc2c(c1)/C(=C/c1ccco1)C(=O)N2	-0.7	2.7	0.1	-1.5	5.1*	0.3
Cc1nc2c(-c3ccc(Cl)cc3)cnn2c(N)c1-c1ccc(F)cc1	-1.1	-5.5	-4.7	-2.6	0.7	-8.8
CCc1ccc(/C=C2/C(=O)N(CC)C(=S)N2C)s1	-0.7	6.9	1.2	-1.1	-2.0	0.6
O=C(N/N=C/c1cc(Cl)ccc1O)c1ccccc1Br	-0.2	1.1	-2.9	1.5*	-2.4	-4.2
CCOC(=O)[C@]12CCCCC/C=C\1N(Cc1ccc(OC)cc1)C(=O)[C@H]2CC(=O)N1CCN(C(=O)C2CC2)CC1	-0.1	-0.3	-3.3	-0.6	nt	-0.8
C#CCN1C(=O)C(O)(CC(=O)/C=C/C=C/c2ccccc2)c2ccccc21 (stereo not given)	-0.7	-2.8	0.1	-1.0	-0.6	7.9
C[N+](C)(C)CCNC(=O)c1ccccc1	4.1*	-4.6	-1.0	-0.9	nt	-0.7
COc1ccc(-n2nc3c(c2NC(=O)CCCl)CSC3)cc1	-0.2	-0.3	3.6	0.0	0.7	-1.1
O=C(OCC(=O)c1ccc[nH]1)c1ccccc1	0.1	-0.3	1.2	-1.5	1.0	5.0
CCOC(=O)N1CCC(N2Cc3cccc(C(=O)NCC4CCN(CC(C)C)C4)c3C2=O)CC1 (stereo not given)	1.3	2.5	-1.3	-0.7	0.7	0.6
COc1ccc(NC(=O)c2ccc3ccccc3c2OC)cc1	-0.3	5.8	-0.1	-1.2	4.4*	4.1
CCn1ncc(N(C)N)c(Cl)c1=O	0.3	-0.9	2.0	1.1*	1.0	2.7
O=C(NNC(=O)c1ccccc1F)c1cccc(-n2cccc2)c1	3.7*	1.9	-0.9	-0.9	1.4	4.4
NC(=O)C1(N2CCCCC2)CCN(S(=O)(=O)c2ccc(Cl)s2)CC1	0.4	-0.5	1.6	-1.3	-0.1	2.7
